This is an account of results in PubChem BioAssay AID602292 (National Center for Advancing Translational Sciences (NCATS), 2012).

Out of some 1,300 compounds screened, about 380 (29%) were called active. Not shown: some 37% with an inconclusive outcome. The call rests on the fitted dose curve; in most records, active means well fitted inhibition curve with a large enough effect; inconclusive means small, poorly fitted or top-dose-only effect; inactive means flat fitted curve, though single readings scatter. This is one part of the list.
Potency means the concentration at half of the fitted maximal effect.

Sequence of Thyrotropin receptor (Homo sapiens) (P16473 whole entry, looked up): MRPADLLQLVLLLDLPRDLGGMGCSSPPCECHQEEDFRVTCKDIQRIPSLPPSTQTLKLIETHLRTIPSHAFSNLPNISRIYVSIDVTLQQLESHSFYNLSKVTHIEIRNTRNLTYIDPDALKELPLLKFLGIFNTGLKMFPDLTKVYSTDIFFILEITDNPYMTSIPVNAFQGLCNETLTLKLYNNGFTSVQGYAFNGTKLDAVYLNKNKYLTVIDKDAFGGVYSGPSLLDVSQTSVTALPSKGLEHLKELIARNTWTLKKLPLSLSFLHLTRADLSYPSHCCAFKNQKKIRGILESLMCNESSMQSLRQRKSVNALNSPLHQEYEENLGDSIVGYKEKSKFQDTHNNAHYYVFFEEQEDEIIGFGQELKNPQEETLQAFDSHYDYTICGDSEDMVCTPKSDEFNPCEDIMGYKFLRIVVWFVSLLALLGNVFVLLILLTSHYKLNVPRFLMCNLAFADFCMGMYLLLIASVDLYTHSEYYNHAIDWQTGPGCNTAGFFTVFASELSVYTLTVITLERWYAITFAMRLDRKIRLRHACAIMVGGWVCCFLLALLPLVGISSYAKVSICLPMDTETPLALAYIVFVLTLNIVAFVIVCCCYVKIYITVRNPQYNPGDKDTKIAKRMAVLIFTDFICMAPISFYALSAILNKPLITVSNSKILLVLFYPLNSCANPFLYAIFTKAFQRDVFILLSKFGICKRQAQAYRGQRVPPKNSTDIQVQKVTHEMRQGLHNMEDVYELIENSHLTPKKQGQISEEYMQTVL

This experiment concerns the target Thyrotropin receptor (Homo sapiens) (UniProt P16473). Kind of experiment: qHTS for antagonists of the Thyroid Stimulation Hormone Receptor: Hit Validation in Primary Screen. Further: nearly all actives have a fitted effect of over 80% in size. To be noted: TSHR-expressing cells, cAMP antagonist mode; series mostly up to 58 µM. The source says:
The thyroid-stimulating hormone receptor (TSHR) is a member of the 7 trans-membrane-spanning receptor (7TMR) family of cell surface receptors. TSHR-mediated hyperthyroidism is important in thyroid pathology. The development of small molecule antagonists of TSHR may lead to therapeutic approaches for TSHR-mediated hyperthyroidism caused by constitutively activating mutations or stimulating auto-antibodies associated with Graves' disease. Graves' disease is the leading cause of hyperthyroidism and is caused by autoantibodies that stimulate TSHR (TsAbs) causing thyroid growth and unregulated overproduction of thyroid hormones and existing treatments have liabilities (agranulocytosis). In addition, TSHRs are known to be expressed in multiple extrathyroidal tissues including bone, brain, kidney, testis, fat and cells of the immune system but the role of the TSHR in these tissues is not clear. Therefore, TSHR antagonists/inverse agonists could be used as probes of extrathyroidal TSHR function. Finally, TSHR inverse agonists, which are a subclass of antagonists that inhibit agonist-independent (or basal or constitutive) TSHR signaling, could be used to inhibit TSH-independent signaling in patients with recurrent or metastatic thyroid cancer who are receiving thyroid hormone to suppress TSH.
In collaboration between scientist from the NCGC and the NIDDK, a miniaturized HTRF high-throughput screen was developed. It's a cell based assay, where an anti cAMP antibody contains a fluorescent cryptate tag (excitation 337 nm; emission 620 nm) and the acceptor is cAMP-d2 (excitation 620 nm; emission 665 nm). When antibody and cAMP-d2 interact and are excited by a 337 nm light, a FRET occurs resulting in emission at 665 nm. The assay is competition between cAMP-d2 and cAMP (from the cell lysate). The homogeneous protocol allows for one step dispense after stimulation that is automation friendly. This is a hit validation assay using the primary screen format.
NIH Chemical Genomics Center [NCGC]
NIH Molecular Libraries Probe Centers Network [MLPCN]
Assay Provider: Marvin Gershengorn, NIDDK
1. 3ul of 200 TSHR freshly harvested cells/well are dispensed into a 1536 TC-treated white solid bottom plate.
2. Through pintool addition, 23nl of compounds and control in 100% DMSO are added to the plate.
3. Then 1ul of EC80 TSH (4nM final) is added to the plate.
4. Assay is incubated at 37 deg C for 2 hours.
5. 2ul of cAMP antibody diluted 1:20 in lysis buffer is added.
6. Immediately following, 2ul of d2 diluted 1:20 in HBSS is added seperately.
7. The assay is incubated for 30 minutes at ambient room temperature.
8. The result is obtained by using a ViewLux read-out with HTRF settings.
(In general: In qHTS, concentration-response curves come from the screen itself.)
On to `Nc1ccc(C2(c3ccc(N)cc3)c3ccccc3-c3ccccc32)cc1`, for which the Potency is 6.01 µM (active).

Turning to `O=C(Nc1ccc(Oc2ccc(Cl)cc2)c(Cl)c1)c1cc(I)cc(I)c1O`, the Potency is 1.51 µM (active).

Take `CCN(CC)S(=O)(=O)c1ccc(NN=C(C#N)C#N)cc1`: the Potency was 6.01 µM (active).

On to `COC(=O)C1=C(c2ccc(-c3ccccc3)c(F)c2)C[C@@H]2CC[C@H]1N2C(=O)NCCOc1ccccc1`, for which the Potency was 5.36 µM (active).

Regarding `COC(=O)C1=C(c2ccc(-c3ccccc3)c(F)c2)C[C@@H]2CC[C@H]1N2C(=O)NCC1CC1`, the Potency is 23.9 µM (active).

In the case of `COc1cc(C(C)=O)ccc1OC(=O)N(C)c1ccccc1`, the Potency entry is “inactive”.

Regarding `COC(=O)C1=C(c2ccc(-c3ccccc3)c(F)c2)C[C@@H]2CC[C@H]1N2C(=O)NCCCOC(C)C`, the Potency is 23.9 µM (active).

Consider `Cc1ccccc1-c1nc(CS(=O)CC(=O)N2CCC3(CC2)OCCO3)c(C)o1` (centres undefined), for which the Potency result is “inactive”.

As for `Cc1nc2ccccc2c(=O)n1-c1cccc(C(F)(F)F)c1`, the Potency entry was “inactive”.

Regarding `CC12CCC3C(CC=C4CC5(CCC43C)OCCO5)C1CCC2=O` (centres undefined), the Potency entry was “inactive”.

Consider `CNc1cc(Cl)c2nonc2c1[N+](=O)[O-]`, for which the Potency was 4.78 µM (active).

Regarding `COC(=O)C1=C(c2ccc(-c3ccccc3)c(F)c2)C[C@@H]2CC[C@H]1N2C(=O)NCc1ccco1`, the Potency was 21.3 µM (active).

As for `COC(=O)C1=C(c2ccc(OC(F)(F)F)cc2)C[C@@H]2CC[C@H]1N2C(=O)N1CCC(C)CC1`, the Potency is 30.1 µM (active).

As to `CNc1ccc2oc(C[C@H]3O[C@@]4(CC[C@H]3C)O[C@H]([C@H](C)C(=O)c3ccc[nH]3)[C@H](C)C[C@H]4C)nc2c1C(=O)O`, the Potency result was “inactive”.

On to `N#CC(C#N)=NNc1ccc([N+](=O)[O-])cc1`, for which the Potency is 2.69 µM (active).

Take `COc1cc(N2C(=O)CC(=O)NC2=O)cc(OC)c1OC`: the Potency result was “inactive”.

On to `N#CC(C#N)=NNc1ccc(-n2ccc(C(F)(F)F)n2)cc1`, for which the Potency was 2.39 µM (active).

As to `O=C(Nc1ccc2ccccc2c1)c1nn(C23CC4CC(CC(C4)C2)C3)cc1Br`, the Potency entry was “inactive”.

As to `O=C(C1CCN(c2nc3ccc(Br)cc3s2)CC1)N1CCC2(CC1)OCCO2`, the Potency was 30.1 µM (active).

On to `Oc1ccc(Cl)cc1Cc1cc(Cl)ccc1O`, for which the Potency was 30.1 µM (active).

For `COC(=O)C1=C(c2ccc(-c3ccccc3)c(F)c2)C[C@@H]2CC[C@H]1N2C(=O)NCCc1ccccc1`, the Potency was 6.01 µM (active).

`COC(=O)C1=C(c2ccc(-c3ccccc3)c(F)c2)C[C@@H]2CC[C@H]1N2C(=O)NC(C)C`: the Potency is 23.9 µM (active).

Turning to `Cc1ccc(-n2c(C)nc3ccccc3c2=O)c(C)c1`, the Potency result is “inactive”.

With `COC(=O)C1=C(c2ccc(OCc3ccccc3)cc2)C[C@@H]2CC[C@H]1N2C(=O)NCc1cccc(OC)c1`, the Potency entry is “inactive”.
